About 7,900 targets were measured; listed, in parts, are those with a hit and a random draw of the rest. About 0.6% of all pairs of compound and target were hits.
Assays:
Assay in all cases: log2 fold change, soluble protein after heating vs DMSO (PISA); higher = thermal stabilisation; K562 cells, 10 uM, 30 min; active = over 0.2 and 3.5 SD of the protein, either way, in both replicates (recomputed)
saracatinib = compound: CN1CCN(CCOc2cc(OC3CCOCC3)c3c(Nc4c(Cl)ccc5c4OCO5)ncnc3c2)CC1 [saracatinib]
Outline: (§1)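 Soluble protein was quantified by TMTpro 16plex LC-MS/MS after channel sums were equalised. It was obtained as the supernatant after 21,000xg for 90 min from pooled aliquots of K562 cells (2×10^6 cells/mL, 10 μM compound, 30 min) heated for 3 min across 48°C-58°C and extracted in PBS with 0.5% NP-40 at 4°C. Thermal stability values are relative to control samples and come from duplicates. They are given as log2 fold changes.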

sotrastaurin = compound: CN1CCN(c2nc(C3=C(c4c[nH]c5ccccc45)C(=O)NC3=O)c3ccccc3n2)CC1 [sotrastaurin]
Outline: as §1

alvocidib = compound: CN1CC[C@H](c2c(O)cc(O)c3c(=O)cc(-c4ccccc4Cl)oc23)[C@H](O)C1 [alvocidib]
Outline: as §1

Tubastatin A = compound: CN1CCc2c(c3ccccc3n2Cc2ccc(C(=O)NO)cc2)C1 [Tubastatin A]
Outline: as §1

[1] = compound: CNC(=O)C1=CC=CC=C1NC2=NC(=NC=C2Cl)NC3=C(C=C(C=C3)N4CCOCC4)OC
Outline: as §1

defactinib = compound: CNC(=O)c1ccc(Nc2ncc(C(F)(F)F)c(NCc3nccnc3N(C)S(C)(=O)=O)n2)cc1 [defactinib]
Outline: as §1

rucaparib = compound: CNCc1ccc(-c2[nH]c3cc(F)cc4c3c2CCNC4=O)cc1 [rucaparib]
Outline: as §1

[2] = compound: CNc1nc(-c2ccc3c(N)n[nH]c3c2)cc(N2C[C@@H](C(=O)NC3CCCCC3)CC[C@H]2C)n1
Outline: as §1

encorafenib = compound: COC(=O)N[C@@H](C)CNc1nccc(-c2cn(C(C)C)nc2-c2cc(Cl)cc(NS(C)(=O)=O)c2F)n1 [encorafenib]
Outline: as §1

[3] = compound: COC(=O)[C@H](CCSC)NC(=O)C1=C(C=C(C=C1)NC[C@H](CS)N)C2=CC=CC=C2
Outline: as §1

Measured: log2 fold change

PPP2R5A (UniProt Q15172)
Sequence of UniProt Q15172 (Q15172 whole entry, looked up): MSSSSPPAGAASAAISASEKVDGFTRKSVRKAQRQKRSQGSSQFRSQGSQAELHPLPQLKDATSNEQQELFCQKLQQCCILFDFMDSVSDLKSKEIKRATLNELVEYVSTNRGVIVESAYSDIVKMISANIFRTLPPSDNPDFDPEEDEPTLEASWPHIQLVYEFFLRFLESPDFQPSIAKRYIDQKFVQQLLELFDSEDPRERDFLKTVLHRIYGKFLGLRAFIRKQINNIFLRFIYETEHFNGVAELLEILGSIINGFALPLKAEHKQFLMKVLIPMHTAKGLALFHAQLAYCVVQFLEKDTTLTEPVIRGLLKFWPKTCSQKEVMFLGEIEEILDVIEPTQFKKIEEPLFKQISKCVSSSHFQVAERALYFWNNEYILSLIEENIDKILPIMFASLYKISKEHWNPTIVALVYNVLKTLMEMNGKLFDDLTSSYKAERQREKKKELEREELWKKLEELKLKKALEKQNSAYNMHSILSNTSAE
inactive: saracatinib -0.03 | sotrastaurin -0.043 | alvocidib -0.089 | Tubastatin A 0.042 | [1] 0.01 | defactinib -0.037 | rucaparib 0.053 | [2] 0.032 | encorafenib 0.063 | [3] -0.03

PKM (UniProt P14618)
Sequence of UniProt P14618 (P14618 whole entry, looked up): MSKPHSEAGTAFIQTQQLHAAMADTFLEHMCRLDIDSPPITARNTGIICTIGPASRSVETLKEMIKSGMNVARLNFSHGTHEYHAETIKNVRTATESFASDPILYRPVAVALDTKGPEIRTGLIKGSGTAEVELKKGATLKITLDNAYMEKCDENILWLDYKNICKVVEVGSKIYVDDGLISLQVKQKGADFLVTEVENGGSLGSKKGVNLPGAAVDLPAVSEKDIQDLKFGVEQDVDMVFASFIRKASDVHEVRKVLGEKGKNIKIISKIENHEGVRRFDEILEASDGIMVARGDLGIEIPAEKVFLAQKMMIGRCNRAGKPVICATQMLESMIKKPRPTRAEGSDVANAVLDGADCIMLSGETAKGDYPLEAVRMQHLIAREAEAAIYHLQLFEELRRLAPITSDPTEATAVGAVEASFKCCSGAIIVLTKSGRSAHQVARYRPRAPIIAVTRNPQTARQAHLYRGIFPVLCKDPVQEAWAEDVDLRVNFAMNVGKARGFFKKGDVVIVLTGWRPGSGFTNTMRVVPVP
inactive: saracatinib 0.012 | sotrastaurin 0.024 | alvocidib 0 | Tubastatin A -0.004 | [1] -0.028 | defactinib -0.01 | rucaparib -0.052 | [2] -0.007 | encorafenib -0.01 | [3] 0.011

PRKCE (UniProt Q02156)
active: sotrastaurin -0.425
inactive: saracatinib -0.02 | alvocidib -0.143 | Tubastatin A -0.052 | [1] 0.075 | defactinib -0.133 | rucaparib -0.043 | [2] 0.006 | encorafenib 0.037 | [3] -0.06

PMVK (UniProt Q15126)
inactive: saracatinib -0.021 | sotrastaurin -0.003 | alvocidib -0.032 | Tubastatin A 0.229 | [1] -0.051 | defactinib 0.02 | [2] -0.039 | [3] -0.368

PDE2A (UniProt O00408)
inactive: saracatinib -0.011 | sotrastaurin -0.005 | alvocidib -0.003 | Tubastatin A 0.208 | [1] 0.01 | defactinib -0.094 | rucaparib -0.051 | [2] -0.065 | encorafenib -0.064 | [3] -0.042

QRSL1 (UniProt Q9H0R6)
Sequence of UniProt Q9H0R6 (Q9H0R6 whole entry, looked up): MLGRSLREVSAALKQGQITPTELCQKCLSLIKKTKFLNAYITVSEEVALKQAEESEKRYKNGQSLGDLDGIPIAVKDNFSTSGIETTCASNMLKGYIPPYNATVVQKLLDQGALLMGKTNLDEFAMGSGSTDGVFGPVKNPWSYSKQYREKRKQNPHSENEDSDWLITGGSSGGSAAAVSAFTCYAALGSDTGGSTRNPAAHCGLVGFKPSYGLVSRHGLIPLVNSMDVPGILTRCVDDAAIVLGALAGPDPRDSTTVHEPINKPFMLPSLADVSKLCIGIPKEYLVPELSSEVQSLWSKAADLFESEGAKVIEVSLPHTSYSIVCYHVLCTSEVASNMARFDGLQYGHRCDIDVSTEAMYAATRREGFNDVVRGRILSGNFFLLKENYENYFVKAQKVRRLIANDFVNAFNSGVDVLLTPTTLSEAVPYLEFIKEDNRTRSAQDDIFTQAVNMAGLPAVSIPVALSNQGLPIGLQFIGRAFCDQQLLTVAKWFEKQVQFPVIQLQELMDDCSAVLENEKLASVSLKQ
inactive: saracatinib 0.033 | sotrastaurin 0.003 | alvocidib -0.103 | Tubastatin A 0.01 | [1] -0.023 | defactinib -0.105 | rucaparib -0.047 | [2] 0.038 | encorafenib -0.017 | [3] -0.033

PSMB4 (UniProt P28070)
inactive: saracatinib -0.012 | sotrastaurin 0.026 | alvocidib 0.078 | Tubastatin A -0.002 | [1] -0.031 | defactinib 0.038 | rucaparib 0.019 | [2] -0.032 | encorafenib 0.011 | [3] 0.006

POLR3D (UniProt P05423)
Sequence of UniProt P05423 (P05423 whole entry, looked up): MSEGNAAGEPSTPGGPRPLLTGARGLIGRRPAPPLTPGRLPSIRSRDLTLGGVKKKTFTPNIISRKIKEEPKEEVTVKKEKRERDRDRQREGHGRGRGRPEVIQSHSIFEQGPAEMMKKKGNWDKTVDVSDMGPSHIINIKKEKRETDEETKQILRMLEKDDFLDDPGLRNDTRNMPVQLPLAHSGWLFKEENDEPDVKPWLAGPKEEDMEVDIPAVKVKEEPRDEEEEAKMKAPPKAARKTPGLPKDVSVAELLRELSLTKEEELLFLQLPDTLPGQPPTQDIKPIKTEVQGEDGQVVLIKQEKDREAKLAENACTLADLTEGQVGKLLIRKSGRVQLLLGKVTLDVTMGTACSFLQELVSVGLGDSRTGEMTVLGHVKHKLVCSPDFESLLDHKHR
inactive: saracatinib 0.264 | sotrastaurin -0.029 | alvocidib 0.024 | Tubastatin A 1.53 | [1] -0.074 | defactinib -0.027 | [2] 0.425 | [3] -0.08

PTPA (UniProt A6PVN8)
inactive: saracatinib 0.21 | sotrastaurin 0.003 | alvocidib 0.034 | Tubastatin A 0.131 | [1] -0.133 | defactinib -0.045 | rucaparib 0.072 | [2] -0.008 | encorafenib 0.077 | [3] 0.039

PDS5B (UniProt Q9NTI5)
inactive: saracatinib -0.134 | sotrastaurin 0.039 | alvocidib -0.097 | Tubastatin A 0.14 | [1] -0.169 | defactinib -0.101 | rucaparib -0.088 | [2] 0.014 | encorafenib 0 | [3] 0.032

PRKACB isoform 2 (UniProt P22694)
inactive: saracatinib -0.013 | sotrastaurin -0.119 | alvocidib -0.014 | Tubastatin A -0.035 | [1] -0.101 | defactinib 0.004 | rucaparib 0.002 | [2] 0.018 | encorafenib 0.011 | [3] 0.022

PHKA1 (UniProt P46020)
Sequence of UniProt P46020 (P46020 whole entry, looked up): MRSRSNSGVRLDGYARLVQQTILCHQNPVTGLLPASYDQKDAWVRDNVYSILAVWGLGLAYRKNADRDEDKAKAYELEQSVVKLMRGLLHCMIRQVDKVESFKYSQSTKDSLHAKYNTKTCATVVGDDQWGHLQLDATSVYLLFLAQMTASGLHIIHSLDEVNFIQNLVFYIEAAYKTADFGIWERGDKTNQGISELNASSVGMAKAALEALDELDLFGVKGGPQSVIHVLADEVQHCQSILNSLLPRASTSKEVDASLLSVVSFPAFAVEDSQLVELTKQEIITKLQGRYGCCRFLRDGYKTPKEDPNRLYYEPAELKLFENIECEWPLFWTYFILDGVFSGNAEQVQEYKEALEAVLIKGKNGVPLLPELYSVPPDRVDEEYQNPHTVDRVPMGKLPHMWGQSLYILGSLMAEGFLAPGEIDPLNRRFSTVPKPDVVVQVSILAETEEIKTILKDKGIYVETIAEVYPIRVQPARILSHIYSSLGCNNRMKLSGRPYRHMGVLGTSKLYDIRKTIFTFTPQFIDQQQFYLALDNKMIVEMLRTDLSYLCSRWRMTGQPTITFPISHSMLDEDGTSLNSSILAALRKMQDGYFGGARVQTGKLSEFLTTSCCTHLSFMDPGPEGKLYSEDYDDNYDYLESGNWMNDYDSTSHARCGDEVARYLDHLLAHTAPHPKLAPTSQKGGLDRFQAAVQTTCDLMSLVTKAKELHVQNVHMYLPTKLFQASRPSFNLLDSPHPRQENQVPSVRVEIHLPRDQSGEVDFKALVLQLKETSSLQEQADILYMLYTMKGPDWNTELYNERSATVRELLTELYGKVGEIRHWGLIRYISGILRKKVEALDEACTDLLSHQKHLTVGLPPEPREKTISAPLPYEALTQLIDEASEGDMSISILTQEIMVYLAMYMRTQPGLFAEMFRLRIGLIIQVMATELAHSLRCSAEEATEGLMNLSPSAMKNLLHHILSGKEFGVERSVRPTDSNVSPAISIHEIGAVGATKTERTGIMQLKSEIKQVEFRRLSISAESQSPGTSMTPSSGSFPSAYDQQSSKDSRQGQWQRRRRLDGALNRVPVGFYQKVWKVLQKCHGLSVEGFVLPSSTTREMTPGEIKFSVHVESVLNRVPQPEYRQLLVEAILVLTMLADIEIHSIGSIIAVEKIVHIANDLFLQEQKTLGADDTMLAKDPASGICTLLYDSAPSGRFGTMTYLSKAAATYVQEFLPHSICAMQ
inactive: saracatinib -0.12 | sotrastaurin 0.058 | alvocidib -0.073 | Tubastatin A -0.256 | [1] 0.101 | rucaparib -0.283 | [2] 0.027 | encorafenib -0.295

PSPC1 (UniProt Q8WXF1)
Sequence of UniProt Q8WXF1 (Q8WXF1 whole entry, looked up): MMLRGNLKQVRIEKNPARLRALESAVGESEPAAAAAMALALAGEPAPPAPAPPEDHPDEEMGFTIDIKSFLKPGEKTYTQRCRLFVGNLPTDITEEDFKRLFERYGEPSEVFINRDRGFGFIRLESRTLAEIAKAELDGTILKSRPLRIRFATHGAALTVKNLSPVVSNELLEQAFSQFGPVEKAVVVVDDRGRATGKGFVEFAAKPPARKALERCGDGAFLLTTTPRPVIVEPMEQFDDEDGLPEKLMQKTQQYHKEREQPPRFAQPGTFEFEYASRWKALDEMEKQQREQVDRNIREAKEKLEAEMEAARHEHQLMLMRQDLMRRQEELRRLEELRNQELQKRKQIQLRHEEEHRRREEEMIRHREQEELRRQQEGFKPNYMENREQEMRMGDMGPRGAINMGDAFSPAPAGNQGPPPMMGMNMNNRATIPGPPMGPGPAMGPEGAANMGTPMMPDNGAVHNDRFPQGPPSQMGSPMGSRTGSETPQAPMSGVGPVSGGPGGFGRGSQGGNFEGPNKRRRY
active: defactinib -0.342
inactive: saracatinib 0.007 | sotrastaurin -0.062 | alvocidib -0.068 | Tubastatin A 0.041 | [1] -0.036 | rucaparib 0.002 | [2] -0.011 | encorafenib 0.03 | [3] -0.028

PSME4 (UniProt Q14997)
inactive: saracatinib -0.006 | sotrastaurin -0.035 | alvocidib -0.051 | Tubastatin A 0.025 | [1] -0.027 | defactinib 0.037 | rucaparib -0.023 | [2] 0.067 | encorafenib 0.066 | [3] -0.029

PSMD9 (UniProt O00233)
inactive: saracatinib -0.022 | sotrastaurin 0.001 | alvocidib -0.012 | Tubastatin A 0.002 | [1] -0.016 | defactinib -0.034 | rucaparib -0.004 | [2] -0.031 | encorafenib -0.023 | [3] 0.005

PSMA3 (UniProt P25788)
inactive: saracatinib 0.012 | sotrastaurin 0.038 | alvocidib -0.043 | Tubastatin A -0.006 | [1] 0.014 | defactinib 0.048 | rucaparib -0.001 | [2] 0.02 | encorafenib 0.034 | [3] 0

PIGT (UniProt Q969N2)
inactive: saracatinib -0.024 | sotrastaurin -0.023 | alvocidib -0.021 | Tubastatin A -0.052 | [1] 0.029 | defactinib 0.012 | rucaparib -0.002 | [2] 0.013 | encorafenib 0.048 | [3] -0.015

PIP4P1 isoform 2 (UniProt Q86T03)
Sequence of UniProt Q86T03 (Q86T03 whole entry, looked up): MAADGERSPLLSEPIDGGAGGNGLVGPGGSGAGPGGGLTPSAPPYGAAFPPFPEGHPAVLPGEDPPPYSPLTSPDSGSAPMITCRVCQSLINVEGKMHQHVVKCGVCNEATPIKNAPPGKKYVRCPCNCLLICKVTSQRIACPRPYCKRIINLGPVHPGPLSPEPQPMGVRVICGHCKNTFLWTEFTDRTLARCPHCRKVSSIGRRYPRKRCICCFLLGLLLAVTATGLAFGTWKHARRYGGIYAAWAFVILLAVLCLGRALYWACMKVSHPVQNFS
inactive: saracatinib 0.014 | sotrastaurin -0.108 | alvocidib 0.066 | Tubastatin A -0.005 | [1] 0 | defactinib 0.039 | rucaparib -0.026 | [2] -0.059 | encorafenib -0.027 | [3] 0.015

PPP1R12A (UniProt O14974)
inactive: saracatinib -0.048 | sotrastaurin -0.054 | alvocidib -0.187 | Tubastatin A 0.01 | [1] -0.052 | defactinib -0.187 | rucaparib -0.012 | [2] -0.197 | encorafenib 0.057 | [3] -0.043

PML (UniProt P29590)
inactive: saracatinib -0.001 | sotrastaurin -0.038 | alvocidib -0.005 | Tubastatin A -0.051 | [1] 0.024 | defactinib -0.053 | rucaparib -0.008 | [2] -0.031 | encorafenib 0.005 | [3] 0

PDE6D (UniProt O43924)
Sequence of UniProt O43924 (O43924 whole entry, looked up): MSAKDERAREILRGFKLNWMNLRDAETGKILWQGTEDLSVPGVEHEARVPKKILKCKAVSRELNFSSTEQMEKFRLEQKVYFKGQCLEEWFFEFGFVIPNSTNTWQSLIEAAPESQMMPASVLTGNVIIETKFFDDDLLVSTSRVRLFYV
inactive: saracatinib -0.074 | sotrastaurin 0.035 | alvocidib -0.051 | Tubastatin A 0.029 | [1] -0.102 | defactinib -0.043 | [2] 0.119 | [3] 0.068

PRKAA1 isoform 2 (UniProt Q13131)
inactive: saracatinib 0.027 | sotrastaurin 0.033 | alvocidib -0.032 | Tubastatin A -0.015 | [1] -0.19 | defactinib -0.048 | rucaparib -0.006 | [2] -0.047 | encorafenib 0.02 | [3] -0.004

PGK2 (UniProt P07205)
inactive: saracatinib -0.196 | sotrastaurin 0.154 | alvocidib 0.017 | Tubastatin A -0.041 | defactinib 0.037 | rucaparib -0.248 | [2] -0.131 | encorafenib -0.056 | [3] 0.038

PRPF3 (UniProt O43395)
inactive: saracatinib -0.023 | sotrastaurin -0.114 | alvocidib 0.24 | Tubastatin A 0.07 | [1] -0.021 | defactinib -0.239 | rucaparib -0.041 | [2] -0.001 | encorafenib 0.171 | [3] -0.025

PEX13 (UniProt Q92968)
inactive: saracatinib -0.067 | sotrastaurin -0.083 | alvocidib 0.022 | Tubastatin A 0.061 | [1] -0.061 | defactinib -0.011 | rucaparib -0.058 | [2] 0.008 | encorafenib 0.047 | [3] -0.087

QRICH1 (UniProt Q2TAL8)
Sequence of UniProt Q2TAL8 (Q2TAL8 whole entry, looked up): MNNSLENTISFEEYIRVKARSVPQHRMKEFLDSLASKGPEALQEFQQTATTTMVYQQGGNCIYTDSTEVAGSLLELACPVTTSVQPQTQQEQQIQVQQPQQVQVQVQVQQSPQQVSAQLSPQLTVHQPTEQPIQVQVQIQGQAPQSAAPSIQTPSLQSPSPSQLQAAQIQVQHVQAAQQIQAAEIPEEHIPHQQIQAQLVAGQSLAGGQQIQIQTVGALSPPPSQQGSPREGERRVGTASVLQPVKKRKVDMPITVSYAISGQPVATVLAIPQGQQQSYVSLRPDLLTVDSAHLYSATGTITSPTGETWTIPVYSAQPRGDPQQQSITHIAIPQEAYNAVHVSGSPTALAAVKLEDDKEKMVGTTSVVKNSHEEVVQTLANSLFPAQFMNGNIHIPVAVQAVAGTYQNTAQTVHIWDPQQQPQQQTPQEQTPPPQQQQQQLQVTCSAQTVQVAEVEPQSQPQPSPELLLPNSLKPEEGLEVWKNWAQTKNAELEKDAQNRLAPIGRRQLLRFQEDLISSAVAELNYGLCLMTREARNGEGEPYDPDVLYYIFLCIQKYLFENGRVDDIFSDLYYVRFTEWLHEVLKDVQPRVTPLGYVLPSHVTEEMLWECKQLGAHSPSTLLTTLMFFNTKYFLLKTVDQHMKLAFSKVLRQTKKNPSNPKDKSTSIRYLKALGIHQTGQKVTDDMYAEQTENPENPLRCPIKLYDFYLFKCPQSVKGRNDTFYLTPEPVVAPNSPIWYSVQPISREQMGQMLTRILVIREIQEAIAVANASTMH
inactive: saracatinib -0.019 | sotrastaurin -0.076 | alvocidib -0.127 | Tubastatin A 0.156 | [1] -0.036 | defactinib -0.271 | rucaparib -0.008 | [2] -0.004 | encorafenib 0.097 | [3] 0.169

PEX5 isoform 4 (UniProt P50542)
inactive: saracatinib -0.425 | sotrastaurin -0.207 | alvocidib -0.088 | Tubastatin A 0.077 | [1] 0.178 | defactinib 0.006 | [2] 0.182 | [3] -0.097

PRPF38A (UniProt Q8NAV1)
inactive: saracatinib 0.019 | sotrastaurin 0.016 | alvocidib -0.024 | Tubastatin A -0.024 | [1] 0.052 | defactinib -0.036 | rucaparib 0.121 | [2] -0.035 | encorafenib -0.034 | [3] -0.008

From the supplement of paper PMC10849652
